In PubChem BioAssay AID2315 (National Center for Advancing Translational Sciences (NCATS), 2010):
Several values for one entry are separate records, joined by “and”; a condition that tells them apart may be missing. Equal values may be shown once. Hit rate of the full screen: of about 290,000 compounds, about 27,000 (9.3%) were called active. The sample holds actives, similar compounds and a random draw of the others, so the mix is not that of the screen. A number with no mark means an inactive call. Rule as the data show it: active = inhibition mostly above about 28% (no sharp cut-off); inactive = mostly below about 43%.

Assay: A qHTS for Small Molecule Inhibitors of Shiga Toxin; also: 0% is about no effect
Conditions: Vero cells, Shiga toxin protein synthesis inhibition reporter; at 38.7 µM, stronger effect = higher value

SMILES | inhibition
COc1ccccc1N1CCN(C(=O)c2cc(=O)c3cc(C)ccc3o2)CC1 | 19.1%
O=C(O)/C=C/c1ccc2c(c1)OCCO2 | -2.74%
CC(C)(C)C(=O)OCc1nc(-c2ccc(O)c(O)c2)cs1 | 27.1%
O=C(COC(=O)c1cccs1)Nc1ccccc1Cl | 36.9% (active)
Cc1ccc(S(=O)(=O)N(C)CC(=O)NCCc2c[nH]c3ccccc23)cc1 | -2.21%
c1ccc(-c2nnc(SCc3nc4ccccc4[nH]3)o2)cc1 | 36.1%
Cc1nc2cc(C(F)(F)F)ccc2n1CCNc1nc(-c2cc(Cl)c(N)c(Cl)c2)cs1 | -1.88%
COc1ccc(C)cc1N(CC(=O)NC(C)c1ccccc1)S(C)(=O)=O (stereo not drawn) | -6.92%
COc1cc(/C=C2/C(=O)ON=C2C)ccc1OCc1ccccc1F | 145% (active)
Cc1ccccc1OCC(=O)Nc1nnc(S(=O)(=O)N2CCCC2)s1 | -10.5%
CN(C(=O)C1CCOC1)c1nnc(-c2cccnc2)s1 (stereo not drawn) | 22% (active)
CCN1C(=O)/C(=C2/Sc3ccccc3N2CCCS(=O)(=O)O)SC1=S | 13.4% and -2.41%
CCOc1ccc(NC(=O)NNC(=O)c2ccc(Cl)cc2Cl)cc1 | 13.5%
CC(=O)CCC(=O)c1ccc2ccccc2c1 | 52.7% (active)
COc1ccccc1CN1CC(C(=O)NCCc2cn[nH]c2)CCC1=O (stereo not drawn) | 22%
O=C1CCNCCN1[C@H](CO)Cc1ccccc1 | -8.58%
O=C(CNc1cccc(S(=O)(=O)N2CCCCC2)c1)Nc1ccccc1F | -9.02%
Cc1ccc(-n2nc3cc(C)c(NC(=O)c4cccnc4)cc3n2)cc1 | 49% (active)
O=C(NC1CCCC1)C(c1ccco1)N(C(=O)c1ccco1)c1ccc(F)cc1 (stereo not drawn) | 8.42%
Cc1ccc(/C=N/NC(=S)Nc2cccc(S(=O)(=O)N(C)C)c2)o1 | 40.8%
CCCc1nnc(NC(=O)CCC(=O)N2CCN(S(=O)(=O)c3ccc(OC)cc3)CC2)s1 | 4.3%
C=CCOc1cccc(C2NC(=O)c3ccccc3O2)c1 (stereo not drawn) | 5.66%
C/[N+]([O-])=C\c1ccc([N+](=O)[O-])o1 | -7.77%
CCOc1ccc(CN(C)C(=O)c2ccc(=O)[nH]c2)cc1 | -3.04%

SMILES | inhibition
COC(=O)C(C)n1cnc2c(nnn2-c2cccc(Cl)c2)c1=O (stereo not drawn) | 26%
O=C1CCN(C(=S)NCCc2ccccc2)CC1 | 35.2%
C[C@H](C(=O)CC(=O)OC(C)(C)C)[C@H](O)c1ccc(C(F)(F)F)cc1 | 1.74%
COc1ccccc1-c1noc(CSc2nc(C)cc(=O)[nH]2)n1 | -3.44%
CCc1c(C)sc(NC(=O)c2cccs2)c1C(N)=O | 107% (active)
COc1ccc(C(CC(=O)c2ccccc2)S(=O)(=O)c2ccccc2)cc1 (stereo not drawn) | 26.9% (active)
CSc1ccc(/C=N\NC(=O)CC(=O)NC(C)C)cc1 | 14.5%
COc1cc(CC(=O)Nc2nc(-c3ccc(F)c(F)c3)cs2)cc(OC)c1OC | -5.98%
Cc1nnc(NC(=O)Nc2ccc(Cl)c(Cl)c2)s1 | -3.3%
Fc1ccc(CSc2nnc(-c3cc4c(s3)-c3ccccc3CC4)o2)cc1 | -15%
COc1ccc(C(C)NC(=O)C23CC4CC(CC(C4)C2)C3)cc1 (stereo not drawn) | -10.2%
CCCOc1ccc(C(=O)NCCc2ccccc2)cc1 | 39.8%
Cc1ccccc1CN1C(=O)c2ccccc2Sc2ccc(C(=O)NCCCN3CCOCC3)cc21 | -7.27%
CCOC(=O)CNc1nc(Cl)nc(Nc2ccc(OC)cc2OC)n1 | 26.8%
Cc1csc(NC(=O)NC2(C(F)(F)F)Oc3ccccc3O2)n1 | 24.4%
COc1cc2c(cc1/C=C1/NC(=O)N(c3ccccc3)C1=O)OCO2 | 24.2%
CCc1ccccc1N(CC(=O)NCC1CCCO1)C(=O)CCC(=O)Nc1nccs1 (stereo not drawn) | -6.86%
O=C(CN(Cc1ccc(Br)cc1)S(=O)(=O)c1ccccc1)NCc1ccncc1 | -14.3%
CC(C)OC(=O)c1ccc(COc2ccc3ccc(=O)oc3c2)o1 | 56.4% (active)
Cc1ccc(C(CNC(=O)Nc2ccccc2)N2CCN(C)CC2)cc1 (stereo not drawn) | -3.91%
O=C(NCc1ccccc1)c1ccc(S(=O)(=O)Nc2cccc(C(F)(F)F)c2)cc1 | -3.31%
COc1ccc(/C=C/C(=O)c2cc(Br)ccc(=O)c2O)cc1 | 7.73%
CN(C)Cc1c(C#N)c2ccccc2n1C | -25%
CC(=O)c1cc(C#N)c(SCC(=O)Nc2nccs2)nc1C | 65% (active)
